# Compound activity: PubChem BioAssay, National Center for Advancing Translational Sciences (NCATS)
# KB-3-1 tox: kills parental KB-3-1 adenocarcinoma cells; AID 1347075; KB-3-1 viability, CellTiter-Glo ATP luminescence, 72 h; Potency, µM (titrated, usually from 46.1 µM), usual class: cytotoxic; actives 1.4% (n = 400,000); further: potency means the concentration at half of the fitted maximal effect; on the % scale 0 is the no-effect control and ±100 the full control effect; nearly all actives have a fitted effect of over 60% in size
#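 Cells are dispensed, compounds pinned in, plates held at 37 °C for 72 h, then CellTiter-Glo is added and luminescence read after 10 minutes. Cell line: parental KB-3-1 in phenol-red-free DMEM, 10% FBS.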
# IL1B secr inh: blocks inflammasome-driven IL-1 beta release | THP-1 LPS/ATP IL-1B secretion, AlphaLISA, 16 h; active compounds read low | activity change, % at 57.5 µM | actives 4.7% (n = 360,000) | AID 743279; in the data active means activity change below about -50%; inconclusive means mostly about -30% to -49%; further: on the % scale 0 is the no-effect control and ±100 the full control effect
#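 THP-1 cells pretreated 1 hr with compounds (up to 57.5 uM final), then stimulated with LPS (250 ng/mL final) plus ATP (1.25 mM final); secreted IL-1B measured by AlphaLISA after 16 hr, decreased signal indicating inhibition.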
# SW480 rerep: DNA re-replication induction in SW480 cells. SW480 DNA re-replication, Hoechst DNA content imaging, 48 h. Potency, µM (top dose mostly 46.1 µM), without a hit: at the highest dose re-replication activation, usual class: activators. actives 1.8% (n = 340,000). AID 624297; further: potency means the concentration at half of the fitted maximal effect; % of control where 0% means no effect; nearly all actives have a fitted effect of over 55% in size
#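 250 cells/well; 23 nL cpd via pin tool; 48 hr, 37 C, 5% CO2; Hoechst 40 min; imager read of total nuclear intensity, ex 405/em 500-530 nm.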
# KB-V1 cytotox: kills drug-selected multidrug resistant KB-V1 cells; KB-V1 MDR cells viability, CellTiter-Glo, 72 h; Potency, µM (top dose mostly 46.1 µM), hits mostly cytotoxic; actives 3.4% (n = 400,000); AID 1347076; further: potency means the concentration at half of the fitted maximal effect; on the % scale 0 is the no-effect control and ±100 the full control effect; nearly all actives have a fitted effect of over 60% in size
#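 Following 72 h at 37 degrees C with compound, KB-V1 cell viability was read by CellTiter-Glo luminescence, medium being phenol-red-free DMEM plus 10% FBS; concentration-response parameters came from normalized, curve-fitted qHTS data.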
# MCF10A rerep: induces DNA re-replication in MCF 10a normal breast cells; MCF 10A DNA re-replication, Hoechst nuclear intensity, 48 h; Potency, µM (highest dose often 46.1 µM), inactives show top-dose activity, positive = re-replication, actives largely listed as activators; actives 2.9% (n = 350,000); AID 624296; further: potency means the concentration at half of the fitted maximal effect; % of control where 0% means no effect; nearly all actives have a fitted effect of over 50% in size
# Numbers without * were called inactive; i = inactive; ? = inconclusive; / = not tested or not shown. The list is not random: actives were taken first. Their share in the collection is about 9.9%. Unless noted, the call rests on the fitted dose curve; in most records, active means well fitted curve in the direction sought with a large enough effect; inconclusive means small, poorly fitted or top-dose-only effect, or another doubt; inactive means no such curve, though single readings can be large; an effect the other way counts as inactive or inconclusive.
SMILES,KB-3-1 tox,IL1B secr inh,SW480 rerep,KB-V1 cytotox,MCF10A rerep
CCC(=O)Nc1ccc(/C(C)=N/NC(=O)c2c(Br)c(C)nn2C)cc1,i,-3,12%,7.3µM*,10%
COCCNc1ccc(-c2nc(-c3cccc(C)c3)no2)cc1[N+](=O)[O-],i,/,/,?,/
O=C1c2ccccc2C(=O)C12OC2c1ccc(Cl)cc1Cl (stereo not drawn),?,-101*,?,?,12µM*
O=C(NC1CCCCC1)c1sc(=S)n2c1[nH]c(=O)c1ccccc12,?,-29,-8%,21µM*,?
O=C(Nc1ccccc1)C(c1ccccc1)C1CCCC1 (stereo not drawn),?,-91*,?,i,2%
COc1ccccc1N(CC(=O)N1CCCCCC1)S(C)(=O)=O,i,5,?,i,0.33µM*
CCCCC(CC)CNC(=O)Cc1ccc(-n2c(=O)[nH]c3ccccc3c2=O)cc1 (stereo not drawn),i,/,/,i,/
Cc1ccc(CN2CCN(Cc3ccc4cc(F)ccc4n3)CC2CCO)o1 (stereo not drawn),i,8,7%,i,-1%
CCOC(=O)c1c(C)oc2nc(C)nc(NC(C)c3ccccc3)c12 (stereo not drawn),i,/,/,i,/
Cc1nc2c(-c3ccc(Cl)cc3)cnn2c2c1CCC2,i,49,2%,i,21µM*
COCCCn1c(=O)c2ccccc2n(CC(=O)NC2CCCCC2)c1=O,i,0,-6%,i,-5%
CCN(CC(=O)NC1CCS(=O)(=O)C1)S(=O)(=O)c1ccccc1Cl (stereo not drawn),i,21,1%,i,1%
CC1C=CC(C)C(C(=O)c2ccccc2)C1C(=O)c1ccccc1 (stereo not drawn),i,26,/,?,/
Cc1sc2nc(C3CC3)nc(N3CCN(C(=O)c4ccc(F)cc4)CC3)c2c1C,i,-60*,?,i,?
O=C(c1ccccc1)N1CCN(Cc2ccccc2C(F)(F)F)CC1,i,-15,1%,?,15%
COc1ccc(-n2c(NCCN(C)C)nc3sc4c(c3c2=O)CCCCC4)cc1,i,-5,?,i,?
Cc1ccc(-c2nc(Nc3ccc(N4CCOCC4)cc3)c3ccccc3n2)cc1,i,/,-14%,i,?
O=S(=O)(NCc1ccccc1Cl)c1cccs1,i,1,-1%,i,-10%
O=C(NCCO)C(=O)c1c(-c2ccc(Cl)cc2)cc2ccccn12,i,0,-7%,i,1%
CCOC(=O)Nc1ccc2c(c1)N(C(=O)CN(C)C)c1ccccc1CC2,i,-4,-7%,i,-13%
CC(C)(C)CC(C)(C)N=C1Nc2cc(Cl)c(Cl)cc2N[C@]12C[C@H]1CCCC(=O)N3CC[C@@H](C2)[C@@H]13,i,/,/,i,/
